Compound activity from PubChem.
EBI2 block: blocks human EBI2 receptor beta-arrestin signaling | P32249 | EBI2 beta-arrestin recruitment, luminescence, 7a,25-OHC stimulated | inhibition, % at 5 µM | actives 0.81% (n = 360,000) | AID 651636; in the data active means inhibition above about 38%;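 further: enzyme fragment complementation signal reports receptor beta-arrestin coupling in cells; 0% = agonist plus DMSO wells and 100% = wells without agonist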
Target sequence (P32249 whole entry, looked up, the tested form may be a part): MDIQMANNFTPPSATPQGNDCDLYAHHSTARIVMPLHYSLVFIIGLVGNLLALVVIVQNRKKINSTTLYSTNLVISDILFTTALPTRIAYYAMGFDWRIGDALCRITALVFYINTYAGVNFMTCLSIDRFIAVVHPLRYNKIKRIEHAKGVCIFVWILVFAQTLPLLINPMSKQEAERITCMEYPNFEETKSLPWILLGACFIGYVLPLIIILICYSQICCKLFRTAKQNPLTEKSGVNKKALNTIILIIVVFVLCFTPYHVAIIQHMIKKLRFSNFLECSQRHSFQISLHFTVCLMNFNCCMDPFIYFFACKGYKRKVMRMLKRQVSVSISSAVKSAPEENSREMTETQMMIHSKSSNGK
PfHsp90 set2: growth inhibition of yeast expressing Plasmodium Hsp90; S. cerevisiae expressing PfHsp90, BacTiter-Glo ATP, 48 h; yeast lacking PDR1 and PDR3 efflux regulators; inhibition, % at 9.4 µM; actives 0.32% (n = 310,000); AID 504621;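 active means every replicate shows inhibition above about 80%, whatever the replicate mean, limit read from the data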;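 further: 0% = DMSO neutral controls and 100% = 20 µM radicicol positive controls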
tim10-1 inh: growth inhibitors of tim10-1 mutant yeast; S. cerevisiae tim10-1 ts strain growth, BacTiter-Glo, 24 h; actives 2.2% (n = 330,000); inhibition, % at 20 µM; AID 463190;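 active means inhibition of at least 40%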;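 further: mutant grown at 25 °C; 0% = DMSO wells with yeast and 100% = wells holding no yeast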
TIM10 inh: inhibits growth of TIM10 yeast strain. S. cerevisiae TIM10 strain growth, BacTiter-Glo luminescence, 24 h. inhibition, % at 10 µM. actives 1.4% (n = 330,000). AID 463195;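 active means inhibition of 40% or more at the single tested concentration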;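 further: wild-type TIM10 isogenic control strain grown at permissive 25 °C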
tim23-1 inh: inhibits growth of tim23-1 mutant yeast; S. cerevisiae tim23-1 growth, BacTiter-Glo luminescence, 24 h; inhibition, % at 20 µM; actives 1.3% (n = 330,000); AID 463212;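 active means growth inhibition of the mutant yeast at or above 50%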;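 further: temperature-sensitive mutant grown at 25 °C; plate controls were DMSO-treated mutant yeast for no effect and medium wells lacking yeast for full effect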
SKKanGAS inh: inhibitors of SKKanGAS S. pyogenes growth in kanamycin (SK-promoter or general growth effect) | actives 1.3% (n = 300,000) | inhibition, % at 7.5 µM | BacTiter-Glo, 6 h;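 active means mean replicate score, as percent of positive control median, at least 50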;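 further: strain carries kanamycin resistance gene driven by streptokinase promoter and grows in 40 µg/ml kanamycin; loss of luminescence reflects streptokinase promoter inhibition or plain growth inhibition; 0% = median of DMSO wells and 100% = positive control at its reference dose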
EBI2 conf: confirmation of human EBI2 receptor antagonists; shares compounds with EBI2 block; EBI2 beta-arrestin luminescence, 7a,25-OHC antagonism; inhibition, % at 5 µM; actives 29% (n = 2,400);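 active means inhibition of at least 50%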
EBI2 ag: counter-screen for EBI2 antagonists: EBI2 agonist activity | shares compounds with EBI2 block | EBI2-expressing cells, agonist mode, luminescence, 60 min; 0% vehicle, 100% 7α,25-dihydroxycholesterol control | activation, % at 5 µM | 2,400 tested, under 10 active | AID 652000;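 active means activation of at least 50%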
bGal counter: beta-galactosidase inhibition counter-screen | AID 652176 | shares compounds with EBI2 block | actives 1% (n = 2,400) | inhibition, % at 5 µM | purified beta-galactosidase, luminescent Galacton Star, 15 min;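 active means replicate-average signal at least 3 plate SD below neutral wells, shown as high inhibition, flagging enzyme-inhibiting false positives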;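 further: 0% = DMSO wells with enzyme and 100% = wells lacking enzyme; higher means stronger loss of beta-gal luminescence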
Numbers without * were called inactive. Hits are enriched below; roughly 4.7% of the tested compounds scored in any of these assays.

Screening COc1ccc(N(CC(=O)NCCSc2ccccc2)S(=O)(=O)c2ccccc2)c(OC)c1 returned EBI2 block 44.6*, tim10-1 inh 17.1, TIM10 inh 20.6, tim23-1 inh 32.1, EBI2 conf 12.9, EBI2 ag 1.8 and bGal counter -11.6.
For COC(=O)c1cc(N/C(N)=N/c2nc(C)cc(C)n2)cc(C(=O)OC)c1 the results were EBI2 block -7.5.
Screening Cc1ccc(OCC(=O)NNC(=O)C2CCN(c3ncnc4sc(C)c(C)c34)CC2)cc1 returned EBI2 block 43.9, PfHsp90 set2 10.3, tim10-1 inh 23.9, TIM10 inh 10.8, tim23-1 inh 29.9 and SKKanGAS inh 9.8.
O=C(COc1ccccc1F)N1CCN(S(=O)(=O)/C=C/c2ccccc2)CC1 was read as EBI2 block 54.5*, PfHsp90 set2 -32.4, tim10-1 inh 19.3, TIM10 inh -5.0, tim23-1 inh 24.2, SKKanGAS inh -3.3, EBI2 conf 26.6, EBI2 ag 1.1 and bGal counter 1.6.
For COc1ccccc1N(CC(=O)NCCSc1ccc(Cl)cc1)S(C)(=O)=O the results were EBI2 block 80.1*, PfHsp90 set2 -26.1, tim10-1 inh 11.2, TIM10 inh 14.7, tim23-1 inh 10.0, SKKanGAS inh -13.4, EBI2 conf 62.3*, EBI2 ag 1.4 and bGal counter 4.3.
COC(=O)c1ccc(C2C(Oc3ccc(OC)cc3)C(=O)N2CCc2ccc(F)cc2)cc1 (stereo not drawn) was read as EBI2 block 42.2*, PfHsp90 set2 0.9, tim10-1 inh 16.7, TIM10 inh -1.8, tim23-1 inh 7.3, SKKanGAS inh 3.9, EBI2 conf 16.3, EBI2 ag -0.8 and bGal counter -9.9.
Cc1cccc(-c2cc(C(=O)Nc3ccncc3)c3ccccc3n2)c1 was read as EBI2 block -38.4, PfHsp90 set2 -8.4, tim10-1 inh 8.1, TIM10 inh 3.6, tim23-1 inh 2.1 and SKKanGAS inh 0.5.
Screening CCC(C)c1ccc(NC(=S)Nc2ccc(OC)cc2)cc1 (stereo not drawn) returned EBI2 block 53.3*, PfHsp90 set2 13.1, tim10-1 inh 30.6, TIM10 inh 32.1, tim23-1 inh 44.5, SKKanGAS inh 4.9, EBI2 conf 48.6, EBI2 ag 1.5 and bGal counter 4.3.
COc1cc2[nH]c(Cl)c([N+](=O)[O-])c2cc1OC was read as EBI2 block -16.2, PfHsp90 set2 -81.7, tim10-1 inh 9.7, TIM10 inh 2.2, tim23-1 inh -1.3 and SKKanGAS inh -7.0.
For N#Cc1ccc(NC(=O)COC(=O)c2cccnc2Cl)cc1 the results were EBI2 block -8.4, PfHsp90 set2 -0.7, tim10-1 inh -22.7, TIM10 inh -0.8 and tim23-1 inh -10.0.
Screening COc1ccc(C(=O)N2CCC(O)(c3ccc(Cl)cc3)CC2)cc1OC returned EBI2 block 51.7*, PfHsp90 set2 11.2, tim10-1 inh -5.0, TIM10 inh -2.2, tim23-1 inh 14.4, SKKanGAS inh 0.3, EBI2 conf 44.3, EBI2 ag 1.8 and bGal counter 0.5.
`O=C(NCCN1CCOCC1)c1ccc(/C=C2\Sc3ccccc3N(Cc3ccccc3F)C2=O)cc1` gave EBI2 block 8.1, PfHsp90 set2 26.1, tim10-1 inh 33.4, TIM10 inh 13.3, tim23-1 inh 32.5 and SKKanGAS inh 9.8.
O=C(c1ccc(-n2cccc2)cc1)N1CCN(Cc2ccccc2)CC1 was read as EBI2 block 84.4*, PfHsp90 set2 -1.6, tim10-1 inh 22.2, TIM10 inh 13.2, tim23-1 inh 25.4, EBI2 conf 73.0*, EBI2 ag -0.5 and bGal counter -13.4.
For CC(=O)ON=C1C=CC(=C(C#N)c2ccccc2)C=C1 the results were EBI2 block 14.7.
COCCOC(=O)c1c(NC(=O)CN2CCc3ccccc32)sc(C(N)=O)c1C was read as EBI2 block 70.1*, PfHsp90 set2 -15.6, tim10-1 inh 2.4, TIM10 inh 7.2, tim23-1 inh 9.0, SKKanGAS inh 3.9, EBI2 conf 22.3, EBI2 ag -0.6 and bGal counter -11.4.
COc1cc(NC(=O)c2cc3nc(C4CC4)cc(C(F)(F)F)n3n2)c(OC)cc1Cl was read as EBI2 block 37.6*, tim10-1 inh 4.2, TIM10 inh 1.3, tim23-1 inh 17.2, SKKanGAS inh -1.4, EBI2 conf 7.1, EBI2 ag -1.4 and bGal counter -11.4.
CCOc1ccc(NC(=O)c2cc3ccccc3cc2OC)cc1 was read as EBI2 block 54.3*, PfHsp90 set2 13.5, tim10-1 inh 7.6, TIM10 inh 0.7, tim23-1 inh 14.4, SKKanGAS inh -1.0, EBI2 conf 37.4, EBI2 ag -1.6 and bGal counter -11.2.
Screening COc1ccc(N2CCN(C(=O)C3(C)CC3(Cl)Cl)CC2)cc1 (stereo not drawn) returned EBI2 block 4.0, PfHsp90 set2 25.8, tim10-1 inh 10.4, TIM10 inh 2.1, tim23-1 inh 14.0 and SKKanGAS inh 3.0.
For C=CCc1c(C)nc(-c2ccccc2)nc1N/N=C(\C)c1ccc(N)cc1 the results were EBI2 block 13.7, PfHsp90 set2 -2.3, tim10-1 inh 26.8, TIM10 inh 28.1, tim23-1 inh 32.1 and SKKanGAS inh 1.3.
CC(C)N1CC(COc2ccc(Cl)cc2Cl)OC1=O (stereo not drawn) was read as EBI2 block -6.0, PfHsp90 set2 -13.8, tim10-1 inh 12.9, TIM10 inh -10.6, tim23-1 inh 18.1 and SKKanGAS inh -0.2.
Screening CC(C)NC(=O)C1(C)CCN1Cc1ccc(Cl)cc1 (stereo not drawn) returned EBI2 block -1.6.
For COCCOC(=O)c1c(NC(=O)COC(=O)Cc2cccc(OC)c2)sc(C(N)=O)c1C the results were EBI2 block 44.3*, PfHsp90 set2 -27.2, tim10-1 inh -7.5, TIM10 inh 2.6, tim23-1 inh -8.6, SKKanGAS inh 16.9, EBI2 conf 17.5, EBI2 ag -1.6 and bGal counter -18.7.
